OvCa metastasis – inhibitors of ovarian cancer cell adhesion and invasion in omental model | actives 0.1% (n = 46,000) | Potency, µM (highest dose often 45.8 µM), without a hit: at the highest dose activity change, negative = inhibition, most hits filed as inhibitors | SKOV3ip1-GFP adhesion/invasion on 3D omental model, fluorescence;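 further: plate controls were DMSO wells for no effect and tomatine positive control wells for full effect; nearly all actives have a fitted effect of over 65% in size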
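qHTS, 4-pt dose (0.36-46 umol/L); SKOV3ip1-GFP, 1,200 cells/well, no FBS; primary omental fibroblast/mesothelial co-culture 48 h pre-grown; 2 h RT + 16 h 37 C; PBS wash, 4% PFA; GFP count 488/509 nm.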
S16 F2sN tox – cytotoxicity in S16 Pmp22-F2sN Schwann cells; AID 1508642; actives 0.48% (n = 43,000); Potency, µM (series often up to 57.5 µM), without a hit: at the highest dose activity change, negative = cytotoxicity, usual class: cytotoxic; S16 Pmp22-F2sN Schwann cells viability, CellTiter-Glo, 24 h; further: nearly all actives have a fitted effect of over 65% in size
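Luminescence from CellTiter-Glo, read by CCD camera after a 15 min room-temperature incubation, served as the viability signal. Reporter Schwann cells (S16 Pmp22-F2sN) had been treated with pin-transferred compounds for 24 h at 37C.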
p53null 32C kill – kills p53 null cells at the permissive temperature. actives 0.62% (n = 55,000). H1299-neo p53 null cells, ATP luminescence, 24 h, 32C. Potency, µM (doses to about 46.1 µM), inactives show at the top dose activity change, negative = cytotoxicity, most hits filed as cytotoxic;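 further: 0% = DMSO only and -100% = full killing by 100 µM tamoxifen; nearly all actives have a fitted effect of over 55% in size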
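Cytotoxicity: H1299-neo (no p53), 32C, 24 h treatment. Concentrations up to 46 uM. Readout cellular ATP, luminescence. Normalization to DMSO basal and tamoxifen 100 uM maximal kill.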
p53null 39C tox – selectivity test: cytotoxicity in p53 null cells, nonpermissive temperature. H1299 p53-null (neo) cells, 39C, ATPlite viability, 24 h. Potency, µM (titrated, usually from 46.1 µM), without a hit: at the top dose activity, negative = cell killing, actives largely listed as cytotoxic. actives 0.97% (n = 55,000). AID 904;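 further: 0% = DMSO only and -100% = full killing by 100 µM tamoxifen; nearly all actives have a fitted effect of over 50% in size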
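Temperature-shift cytotoxicity format: compound titrations on p53-null or A138V-expressing H1299 cells held 24 hr at 39C, cell ATP then measured, AC50 from Hill model.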
PMP22 txn prim – modulators of PMP22 gene transcription in S16 Schwann cells. S16 Pmp22-F2sN Schwann cells (luciferase reporters placed in the Pmp22 gene), FLuc/NLuc coincidence luminescence, 24 h. Potency, µM (highest dose often 57.5 µM), for inactives: top-dose activity change, negative = inhibition, hits mostly inhibitors. actives 2% (n = 43,000); active means clear falling dose curves in both reporters; inconclusive means both reporters move, but less clearly or upward; inactive means either reporter flat; the % is the NLuc reporter signal
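S16 Schwann cells carrying FLuc/NLuc coincidence reporter in the Pmp22 3' UTR treated with compound 24 h at 37C; FLuc then NLuc luminescence read sequentially by dual-luciferase reagents.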
pS6 MEF inh – inhibitors of mTORC1 signaling in Tsc2-/- p53-/- MEF cells; actives 0.78% (n = 44,000); Potency, µM (top dose mostly 38.3 µM), inactives show at the highest dose activity change, negative = inhibition, actives largely listed as inhibitors; Tsc2-/- p53-/- MEF, phospho-rpS6 immunofluorescence/PI, 24 h;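 further: plate controls were DMSO for no effect and rapamycin for full effect; nearly all actives have a fitted effect of over 50% in size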
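Plate MEFs (Tsc2-/-, p53-/-, empty vector) in DMEM/10% FBS; after 24 h add compound, incubate 24 h at 37 degree Celsius; fix in PFA/TX-100, block, stain phospho-rpS6 and 10 uM PI; scan at 488 nm; report % positive cells.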
* = called active by the depositor; i = inactive; ? = inconclusive; · = no result shown; [ ] = another dose, or the depositor's remark. Compounds with a hit are over-represented: about 3.1% of the library has one in this group of screens. Unless noted, the call rests on the fitted dose curve; in most records, active means well fitted curve in the direction sought with a large enough effect; inconclusive means small, poorly fitted or top-dose-only effect, or another doubt; inactive means no such curve, though single readings can be large; an effect the other way counts as inactive or inconclusive. Unless noted, on the % scale 0 is the no-effect control and ±100 the full control effect; potency means the concentration at half of the fitted maximal effect.

SMILES	OvCa metastasis	S16 F2sN tox	p53null 32C kill	p53null 39C tox	PMP22 txn prim	pS6 MEF inh
COc1ccc(NC(=O)Cn2c(SCc3ccc(F)cc3)nc3cccnc32)cc1OC	-9%	-13%	?	?	-61%	-18%
COc1ccc(CCNC(=O)C(C)n2nc(C)c3sc4ccccc4c3c2=O)c(OC)c1 (centres undefined)	i	0%	-21%	?	-10%	2.9µM*
Cc1ccc(C2c3c(-c4ccccc4O)n[nH]c3C(=O)N2CCc2ccccc2)cc1 (centres undefined)	?	-25%	45%	?	?	16µM*
N#CC(=C(N)Sc1ccc(N)cc1)c1ccccc1C(F)(F)F	7%	·	·	·	·	·
Cc1ccc(C(C)(O)c2nc3ccccc3s2)c(C)c1 (centres undefined)	-21%	·	·	·	·	·
O=C(CSc1nnc2[nH]c(=O)cc(-c3ccccc3)n12)Nc1ccccc1C(F)(F)F	-7%	1%	?	?	5%	0%
COc1ccccc1NC(=O)C1CCC(CNS(=O)(=O)c2ccc3c(c2)CC(C)N3C(C)=O)CC1 (centres undefined)	i	?	11%	-7%	19µM*	?
CCCc1nnc(NC(=O)c2nc(S(=O)(=O)Cc3ccc(C)cc3)ncc2Cl)s1	?	?	-14%	10µM*	?	-18%
CCOC(=O)[C@H](CCc1ccccc1)N[C@@H](C)C(=O)N1CCCC1C(=O)O (some centres undefined)	0%	·	·	·	·	·
OCCC#Cc1nc(-c2ccc(F)cc2)c(-c2ccncc2)n1CCCc1ccccc1	-10%	·	·	·	·	·
CC(C)CCOc1ccc(C2N=C(N)Nc3nc4ccccc4n32)cc1 (centres undefined)	13µM*	-7%	·	·	?	?
Cn1cc(C[C@@H](N)C(=O)O)c2ccccc21	6%[23.2 µM]	·	·	·	·	·
CNC(=O)c1ccc2c(C(=Nc3cccc(CN(C)C)c3)c3ccccc3)c(O)[nH]c2c1	2%	·	·	·	·	·
Cc1ccc(OCCSc2nc(-c3ccccc3C)nc3cc(=O)[nH]n23)cc1Cl	-3%	?	-7%	25µM*	?	-2%
CCN1CCN(c2ccc(Nc3cc(N(C)C(=O)Nc4c(Cl)c(OC)cc(OC)c4Cl)ncn3)cc2)CC1	2%	·	·	·	·	·
COc1cc2c(cc1OC)CN(CCc1ccc(NC(=O)c3cc(OC)c(OC)cc3NC(=O)c3cnc4ccccc4c3)cc1)CC2	14%	·	·	·	·	·
CCn1c(CN2CCCCC2)nc2cc(NC(=O)c3ccccc3[N+](=O)[O-])ccc21	-10%	-7%	14%	-18%	?	-10%
CC(=O)c1ccc(NC(=O)CSc2nnc(NC(=O)NC3CCCCC3)s2)cc1	i	8%	6.3µM*	7.9µM*	-9%	-2%
CC(=O)OCC(=O)[C@@]12OC(C)(C)O[C@H]1C[C@H]1[C@@H]3C[C@H](F)C4=CC(=O)C=C[C@]4(C)[C@@]3(F)[C@@H](O)C[C@@]12C	25%	·	·	·	·	·
CCCCc1ccc(NS(=O)(=O)c2ccc(C)c(C(=O)N3CCN(c4cccc(C)c4C)CC3)c2)cc1	14%	·	·	·	·	·
O[C@@H](CNC[C@H](O)[C@H]1CCc2cc(F)ccc2O1)[C@@H]1CCc2cc(F)ccc2O1	-6%	·	·	·	·	·
COc1ccc(-c2cc(C(=O)Oc3ccc(Br)cc3)c3ccccc3n2)cc1	5%	2%	?	13µM*	-14%	4%
COc1cccc(NC(=O)Nc2cc(-c3cn4cccnc4n3)ccc2OC)c1	i	3%	16µM*	7.9µM*	?	-5%
CC(C)(C)OC(=O)N[C@H]1CCCCCC=C[C@@H]2C[C@@]2(C(=O)NS(=O)(=O)C2CC2)NC(=O)[C@@H]2C[C@@H](OC(=O)N3Cc4cccc(F)c4C3)CN2C1=O	10%	·	·	·	·	·
CCc1ccc(CNC(=O)C2CCCN(c3nnc(C)c4c(C)n(-c5ccc(OC)cc5)nc34)C2)cc1 (centres undefined)	?	?	25µM*	?	?	-1%
SMILES	OvCa metastasis	S16 F2sN tox	p53null 32C kill	p53null 39C tox	PMP22 txn prim	pS6 MEF inh
Cc1oc(-c2ccc(Cl)cc2)nc1CSc1nc2ncccc2[nH]1	i	6%	1%	10%	4%	1%
FC(F)(F)c1cccc(N2CCN(c3ncnc4c3nc3n4CCCC3)CC2)c1	3%	?	-7%	-15%	13µM*	0%
CCc1nn(CC(=O)NCc2ccccc2)c(=O)c2cccn12	4%	0%	-7%	25µM*	9%	?
CCC1CCCCN1CCCNC(=O)c1cc2c(Cl)nc3ccc(C)cc3c2s1 (centres undefined)	?	?	-3%	20µM*	?	-12%
Cc1nnc(N2CCC(C(=O)NCCc3ccccc3Cl)CC2)c2nn(-c3ccccc3)c(C)c12	?	35µM*	?	10µM*	?	-8%
CC(=O)NCC(=O)N1[C@H]2CC[C@H]1c1cc(Nc3ncc(C(F)(F)F)c(NC4CCC4)n3)ccc12	-15%	·	·	·	·	·
Cc1cccc(-n2nnnc2S(C)(=O)=O)c1	?	5µM*	14µM*	22%	6.7µM*	0.41µM*
O=C(CSc1nccn1Cc1ccc(Cl)cc1)Nc1nc2ccccc2s1	-9%	10%	52%	14µM*	2%	-20%
CCOc1ccccc1NC(=O)Nc1ccc2nc(N3CCN(C)CC3)cc(C)c2c1	?	?	?	18µM*	?	?
CC(C)(C)c1cc(C(C)(C)C)c(NC(=O)c2c[nH]c3ccccc3c2=O)cc1O	-11%	·	·	·	·	·
CC(C)Sc1ncc(Cl)c(C(=O)Nc2nnc(C(C)C)s2)n1	-12%	24%	-1%	-13%	9%	-10%
CCc1ccc(C2CC(=O)c3c([nH]c(C(=O)OCCOc4ccccc4)c3C)C2)cc1 (centres undefined)	?	?	-21%	?	15µM*	5.2µM*
Cc1ccc(S(=O)(=O)C(CNS(=O)(=O)c2ccc(F)c(C)c2)c2cccs2)cc1 (centres undefined)	14%	25µM*	9%	18%	?	-4%
CC(=O)Nc1ccc(NC(=O)c2oc3ccc4c(c3c2C)C(=O)CC(C)(C)O4)cc1	i	?	4µM*	3.2µM*	?	-2%
Cc1ccc(CNC(=O)c2ccc(NC(=O)c3nsc4ccccc34)cc2)cc1	-8%	2%	-14%	-23%	-16%	7%
COc1ccccc1NC(=O)CSc1nnc2c3ccccc3n(C(C)C)c2n1	-8%	?	32%	38%	?	15µM*

Assay outcomes from PubChem BioAssay.
